{"source": "the supplement of paper PMC11417369", "note": "± gives the standard deviation of the averaged measurements. Over roughly 25,000 sequences, “ln(normalized median fluorescence intensity)” has its median near 8.9; the highest 2% begin near 10. For the sample, the highest values were picked, then their nearest neighbours and some sequences at random.", "data": [{"test_system": "PfAP2-LT AP2 domain (GST-tagged)", "test": "gcPBM binding intensity (ln(normalized median fluorescence intensity)); higher = stronger DNA binding", "in_short": "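Binding intensity values are the highest Masliner-normalised natural-log median intensity among replicate spots of either probe orientation. The binding step lasted 1 h in 1× PBS with 1% milk, 0.2 mg/ml BSA, 0.5% salmon testes DNA and 0.03% Triton X-100, using GST-tagged P. falciparum DNA-binding domains expressed in E. coli on an Agilent 4 × 180k array of primer-extended double-stranded 36-bp intergenic genomic probes plus negative controls. Alexa488 anti-GST antibody and a 488 nm scan detected bound protein.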", "values": [{"sequence": "AAACAAAAAAAATAAGCACACATATATATATATATA [CACACA_site8173]", "gcPBM binding intensity (ln)": "9.6 ± 0.57"}, {"sequence": "AAAAAAACAACATGCACACGCACACCCAAAAAAAGC [CACACA_site72]", "gcPBM binding intensity (ln)": "9.84 ± 0.32"}, {"sequence": "ACAAAAGGGGAATACACACACATATATATATATATA [CACACA_site2215]", "gcPBM binding intensity (ln)": "10.33 ± 0.071"}, {"sequence": "TGAACAACTATTACTGCACACATTCTTACACTATAT [CACACA_site4533]", "gcPBM binding intensity (ln)": "9.41 ± 0.45"}, {"sequence": "ATTATGCACCAACACACACACACACCCCTAAAAAAT [CACACA_site2568]", "gcPBM binding intensity (ln)": "10.04 ± 0.057"}, {"sequence": "ATTTTCTATATCTTTCAACACACAAATTTTTTTTTC [CACACA_site7918]", "gcPBM binding intensity (ln)": "8.85 ± 0.45"}, {"sequence": "TTAAAAAAAAAACACACACACATACACATATATATA [CACACA_site3299]", "gcPBM binding intensity (ln)": "9.91 ± 0.2"}, {"sequence": "GATATGTACTAATACACACACATATATATATATATA [CACACA_site1022]", "gcPBM binding intensity (ln)": "10.2 ± 0.23"}, {"sequence": "ATTTTTTTTATTTTTTATATAATTTTTTTATATTAT [CACACA_negctrl_site1521]", "gcPBM binding intensity (ln)": "8.69 ± 0.5"}, {"sequence": "ATAATCCTTAAACACACACACACACTAATAAATAAA [CACACA_site8052]", "gcPBM binding intensity (ln)": "10.1 ± 0.25"}, {"sequence": "GTTTTTTTTTTTTTGGTGCGTCATTTTCAAAAGAAG [GTGCAC_site9745]", "gcPBM binding intensity (ln)": "8.57 ± 0.41"}, {"sequence": "ATAATATGAAAACACACACACACACTAATAAAAAAA [CACACA_site8617]", "gcPBM binding intensity (ln)": "10.3 ± 0.16"}, {"sequence": "CATACACAAGAAAATTCACACACACCCATATATATA [CACACA_site9288]", "gcPBM binding intensity (ln)": "9.87 ± 0.23"}, {"sequence": "ATATTGGAATAAATTTGTACATATATATATTATTCA [XGTACX_site916]", "gcPBM binding intensity (ln)": "8.7 ± 0.44"}, {"sequence": "TACACATACAGACATACACACATACCCATATACTCA [CACACA_site5037]", "gcPBM binding intensity (ln)": "9.6 ± 0.41"}, {"sequence": "TGGTATATATTTCCTTGTACATATAATATATATTGT [XGTACX_site3961]", "gcPBM binding intensity (ln)": "8.94 ± 0.51"}, {"sequence": "ATATGCTATTTACTAGTGCAAAATATTTAAAATATG [GTGCAC_site9517]", "gcPBM binding intensity (ln)": "8.61 ± 0.36"}, {"sequence": "ACATACATACCCCCACGTACGTACCGAAACACCACC [XGTACX_site1982]", "gcPBM binding intensity (ln)": "9.74 ± 0.028"}, {"sequence": "TATACTCAGAAACACACACACACACCCAAAAAAAAA [CACACA_site4434]", "gcPBM binding intensity (ln)": "10.1 ± 0.35"}, {"sequence": "AAAAAAAAAAAACACACACACACACCGACAAAATAT [CACACA_site8411]", "gcPBM binding intensity (ln)": "10.4 ± 0.25"}, {"sequence": "CACGCACGCACATACACACACATACACATATAAATA [CACACA_site6907]", "gcPBM binding intensity (ln)": "9.72 ± 0.45"}, {"sequence": "TTAGAAACATTGAAAGCATGCAATATTACTTTATAC [TGCATGCA_site522]", "gcPBM binding intensity (ln)": "8.82 ± 0.28"}, {"sequence": "ATAAGGATCAGACACAAACACACATATATATATATA [CACACA_site558]", "gcPBM binding intensity (ln)": "10.1 ± 0.13"}, {"sequence": "AAAAAAAAAAAAAACACACACACACGCACATATACA [CACACA_site7288]", "gcPBM binding intensity (ln)": "10.1 ± 0.3"}, {"sequence": "TATATAAATAGATACACACATACATACATACATACA [CACACA_site260]", "gcPBM binding intensity (ln)": "9.61 ± 0.37"}, {"sequence": "TATTTATATTTATATACACACATACATATTTATATT [CACACA_site6535]", "gcPBM binding intensity (ln)": "9.1 ± 0.4"}, {"sequence": "AAGCTTTCATAAAGATGTACTTTTTAAAAATAATCT [XGTACX_site5725]", "gcPBM binding intensity (ln)": "8.28 ± 0.3"}, {"sequence": "AATATAATGTAATATACACACATATATTTCTCTTTT [CACACA_site5451]", "gcPBM binding intensity (ln)": "8.95 ± 0.45"}, {"sequence": "TATTGTAAGAAAGGCACACAGATAAAATTATTATAT [CACACA_site2921]", "gcPBM binding intensity (ln)": "8.83 ± 0.51"}, {"sequence": "AAAAAAAAAAAAAACACACACATATATATAATATAT [CACACA_site3172]", "gcPBM binding intensity (ln)": "9.37 ± 0.41"}, {"sequence": "TGGGAGCACAGACACACACACACACCCATATATATA [CACACA_site335]", "gcPBM binding intensity (ln)": "9.98 ± 0.36"}, {"sequence": "ATAATACGAATTTGTAGTACATTTATAATAACATGA [XGTACX_site2614]", "gcPBM binding intensity (ln)": "8.65 ± 0.38"}, {"sequence": "TTAATACCCAGACACACACACACAAAATAAAATACA [CACACA_site7968]", "gcPBM binding intensity (ln)": "10.1 ± 0.48"}, {"sequence": "ACCATACATACATACACACACACACGCATATTTATA [CACACA_site7386]", "gcPBM binding intensity (ln)": "10.1 ± 0.29"}, {"sequence": "AATTGTTCGATATATGCACACAGTTTTGTTATTTTT [CACACA_site1615]", "gcPBM binding intensity (ln)": "9.25 ± 0.34"}, {"sequence": "ATTATATATATGTGCACACAAAAGATATATATATAT [CACACA_site5205]", "gcPBM binding intensity (ln)": "9.95 ± 0.26"}, {"sequence": "TTTTTTTTTTAAATGTGTCCTCATTATAATATATGT [XGTACX_site5331]", "gcPBM binding intensity (ln)": "8.65 ± 0.47"}, {"sequence": "GTAAGAAACAGACACACACACATATAAATATAAATA [CACACA_site6515]", "gcPBM binding intensity (ln)": "9.86 ± 0.49"}, {"sequence": "TTGGCATACAGACACACACACACACCCCCACATATA [CACACA_site590]", "gcPBM binding intensity (ln)": "10.09 ± 0.085"}, {"sequence": "GGAATAATATAAAACACACACATAAATATAAATATA [CACACA_site3376]", "gcPBM binding intensity (ln)": "9.45 ± 0.35"}, {"sequence": "AATTAAATTACTTATACACACATAAAATGGGTGTAT [CACACA_site4703]", "gcPBM binding intensity (ln)": "8.97 ± 0.37"}, {"sequence": "GGAATAACCAGACACACACACACATATAAATATGTA [CACACA_site7632]", "gcPBM binding intensity (ln)": "10.1 ± 0.41"}, {"sequence": "TCAAATATATAGAATACACACATGGATATAAGAAAT [CACACA_site4065]", "gcPBM binding intensity (ln)": "9.2 ± 0.4"}, {"sequence": "CACAAGAAAATTCACACACACACATATATATATATA [CACACA_site3880]", "gcPBM binding intensity (ln)": "10.2 ± 0.14"}, {"sequence": "CATACATATAAACACACACACACACCCACCCACAAA [CACACA_site8059]", "gcPBM binding intensity (ln)": 10.4}, {"sequence": "TAATATTTTTTGTGTACACATATATATATATATATA [CACACA_site5504]", "gcPBM binding intensity (ln)": "9.505 ± 0.064"}, {"sequence": "TATATATATATATATACACACACACCCATATATATA [CACACA_site8812]", "gcPBM binding intensity (ln)": "9.85 ± 0.18"}, {"sequence": "AGTATACACAGACACACACACACATATATATATATA [CACACA_site8510]", "gcPBM binding intensity (ln)": "10.3 ± 0.42"}, {"sequence": "ATAAATAAAAAACACACACACACACCCAAAAAAAAA [CACACA_site2624]", "gcPBM binding intensity (ln)": "9.88 ± 0.3"}, {"sequence": "TATAAAAAAATATATATATATATTATATGTGTAGAA [TGCATGCA_negctrl_site391]", "gcPBM binding intensity (ln)": "8.71 ± 0.54"}, {"sequence": "GATGATACAAAGTAATGTACATAAATACACATATTG [XGTACX_site3177]", "gcPBM binding intensity (ln)": "9.03 ± 0.44"}, {"sequence": "TATATACACATATATAAACACACAAAAAAAAAAAAA [CACACA_site8626]", "gcPBM binding intensity (ln)": "8.89 ± 0.4"}, {"sequence": "TATAAAAGGAAACACACACACATATATATATATATA [CACACA_site939]", "gcPBM binding intensity (ln)": "10.2 ± 0.32"}, {"sequence": "CATATATAGATATATACACACATACATACATACATA [CACACA_site7748]", "gcPBM binding intensity (ln)": "9.3 ± 0.27"}, {"sequence": "CAAAAAAAATAAAACACACACACAAAAAAATAAAAA [CACACA_site466]", "gcPBM binding intensity (ln)": "9.84 ± 0.31"}, {"sequence": "TTAAAAAAAAGACACACACACATACACATATTTATA [CACACA_site7535]", "gcPBM binding intensity (ln)": "9.94 ± 0.35"}, {"sequence": "AACATATTAATGTACACACACCCACGCACAAACAAA [CACACA_site7320]", "gcPBM binding intensity (ln)": "9.765 ± 0.092"}, {"sequence": "CCCACTAAAAAACACACACACACACCCATATATATA [CACACA_site6140]", "gcPBM binding intensity (ln)": "10.31 ± 0.078"}, {"sequence": "TACAATCTTTCATTATGTACTTAACATTTTTTCTGT [XGTACX_site8752]", "gcPBM binding intensity (ln)": "8.85 ± 0.52"}, {"sequence": "TATATTGCCCTTCACACACACACATATATATATATA [CACACA_site2492]", "gcPBM binding intensity (ln)": "10 ± 0.13"}, {"sequence": "ATACTTATGATAAATACACACTTGAAATTAAGGATT [CACACA_site4772]", "gcPBM binding intensity (ln)": "8.85 ± 0.37"}, {"sequence": "AAAAAAAAATTAAAAACACACATATAAATAAATATA [CACACA_site6845]", "gcPBM binding intensity (ln)": "8.76 ± 0.54"}, {"sequence": "TATATATATATATATACATGCATCATTGTTCACCTT [TGCATGCA_site177]", "gcPBM binding intensity (ln)": "10.2 ± 0.35"}, {"sequence": "TTATTTATAAATATTAATTTTTTTTTTTTTTTTTTT [XGTACX_negctrl_site105]", "gcPBM binding intensity (ln)": "8.01 ± 0.5"}, {"sequence": "AAATATATTATATCATATATTAAAGCATATATTAAA [CACACA_negctrl_site1624]", "gcPBM binding intensity (ln)": "8.43 ± 0.42"}, {"sequence": "TATTAATATGGTAATACACACTAATATACTTTTGTT [CACACA_site6860]", "gcPBM binding intensity (ln)": "8.89 ± 0.5"}, {"sequence": "ACTTGTAAGAAACACACACACACACCGATATATATA [CACACA_site4594]", "gcPBM binding intensity (ln)": "10.1 ± 0.31"}]}]}
